The target of test [1] is T1, Serine/threonine-protein kinase Nek9 (Homo sapiens) (UniProt Q8TD19).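 Note: each value is a mean percent inhibition of NEK9.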
T1 sequence (whole entry): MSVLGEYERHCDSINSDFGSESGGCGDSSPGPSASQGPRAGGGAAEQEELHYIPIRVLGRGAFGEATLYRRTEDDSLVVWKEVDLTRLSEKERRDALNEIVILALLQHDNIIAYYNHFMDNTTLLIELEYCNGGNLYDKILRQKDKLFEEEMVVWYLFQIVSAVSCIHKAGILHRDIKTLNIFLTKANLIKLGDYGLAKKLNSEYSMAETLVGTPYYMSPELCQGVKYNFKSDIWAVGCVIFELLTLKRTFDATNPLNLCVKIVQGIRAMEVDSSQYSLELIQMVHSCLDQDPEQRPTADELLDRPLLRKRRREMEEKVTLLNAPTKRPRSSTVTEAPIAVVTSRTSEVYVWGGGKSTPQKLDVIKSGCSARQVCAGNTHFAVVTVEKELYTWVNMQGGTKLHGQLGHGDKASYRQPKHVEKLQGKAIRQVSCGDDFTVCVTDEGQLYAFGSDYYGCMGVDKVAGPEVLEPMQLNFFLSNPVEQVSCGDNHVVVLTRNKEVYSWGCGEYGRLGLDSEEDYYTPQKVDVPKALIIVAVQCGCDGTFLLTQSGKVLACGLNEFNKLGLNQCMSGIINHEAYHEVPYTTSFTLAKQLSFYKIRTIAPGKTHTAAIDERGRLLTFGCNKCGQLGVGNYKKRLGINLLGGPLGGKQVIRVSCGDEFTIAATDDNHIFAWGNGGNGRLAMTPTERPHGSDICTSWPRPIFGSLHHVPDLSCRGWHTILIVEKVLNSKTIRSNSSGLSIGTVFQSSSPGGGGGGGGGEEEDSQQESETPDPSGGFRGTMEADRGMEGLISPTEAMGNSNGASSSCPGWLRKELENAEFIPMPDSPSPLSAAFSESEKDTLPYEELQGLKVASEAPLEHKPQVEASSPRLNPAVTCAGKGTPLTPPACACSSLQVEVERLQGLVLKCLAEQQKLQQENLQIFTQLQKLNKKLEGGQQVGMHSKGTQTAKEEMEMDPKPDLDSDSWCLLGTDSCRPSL
Conditions: at 1 µM.

The target of test [2] is Serine/threonine-protein kinase PLK1 (Homo sapiens) (UniProt P53350). The note with it: at 0.1 µM.
Test [3] has the same target. Conditions: at 1 µM.
For test [4], the target named is T2, Dual specificity protein kinase TTK (Homo sapiens) (UniProt P33981).
T2 sequence (whole entry): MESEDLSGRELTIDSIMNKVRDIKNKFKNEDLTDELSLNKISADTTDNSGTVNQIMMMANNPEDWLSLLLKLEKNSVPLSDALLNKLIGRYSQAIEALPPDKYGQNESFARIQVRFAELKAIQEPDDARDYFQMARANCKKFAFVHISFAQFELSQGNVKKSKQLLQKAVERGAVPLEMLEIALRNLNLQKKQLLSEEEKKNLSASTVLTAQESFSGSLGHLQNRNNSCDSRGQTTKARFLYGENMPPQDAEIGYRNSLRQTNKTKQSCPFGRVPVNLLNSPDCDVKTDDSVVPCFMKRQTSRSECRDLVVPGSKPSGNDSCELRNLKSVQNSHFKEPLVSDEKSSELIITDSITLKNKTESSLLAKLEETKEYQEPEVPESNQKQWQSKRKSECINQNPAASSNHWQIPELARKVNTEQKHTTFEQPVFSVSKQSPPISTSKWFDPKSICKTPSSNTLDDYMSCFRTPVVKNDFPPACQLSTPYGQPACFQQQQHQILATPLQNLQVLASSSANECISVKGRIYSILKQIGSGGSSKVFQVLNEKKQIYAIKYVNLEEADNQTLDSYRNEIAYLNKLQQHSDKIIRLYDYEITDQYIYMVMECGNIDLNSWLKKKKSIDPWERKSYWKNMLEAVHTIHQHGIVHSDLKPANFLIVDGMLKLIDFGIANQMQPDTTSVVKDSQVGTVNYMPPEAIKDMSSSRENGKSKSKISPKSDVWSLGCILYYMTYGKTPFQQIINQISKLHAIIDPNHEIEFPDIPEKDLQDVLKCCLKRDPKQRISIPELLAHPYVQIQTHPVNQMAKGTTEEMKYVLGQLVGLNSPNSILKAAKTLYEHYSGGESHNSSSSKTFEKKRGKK
The note with it: at 0.1 µM.

For test [5], the system named is T3, Receptor-type tyrosine-protein kinase FLT3 (Homo sapiens), P36888 [D835Y].
T3 sequence (whole entry): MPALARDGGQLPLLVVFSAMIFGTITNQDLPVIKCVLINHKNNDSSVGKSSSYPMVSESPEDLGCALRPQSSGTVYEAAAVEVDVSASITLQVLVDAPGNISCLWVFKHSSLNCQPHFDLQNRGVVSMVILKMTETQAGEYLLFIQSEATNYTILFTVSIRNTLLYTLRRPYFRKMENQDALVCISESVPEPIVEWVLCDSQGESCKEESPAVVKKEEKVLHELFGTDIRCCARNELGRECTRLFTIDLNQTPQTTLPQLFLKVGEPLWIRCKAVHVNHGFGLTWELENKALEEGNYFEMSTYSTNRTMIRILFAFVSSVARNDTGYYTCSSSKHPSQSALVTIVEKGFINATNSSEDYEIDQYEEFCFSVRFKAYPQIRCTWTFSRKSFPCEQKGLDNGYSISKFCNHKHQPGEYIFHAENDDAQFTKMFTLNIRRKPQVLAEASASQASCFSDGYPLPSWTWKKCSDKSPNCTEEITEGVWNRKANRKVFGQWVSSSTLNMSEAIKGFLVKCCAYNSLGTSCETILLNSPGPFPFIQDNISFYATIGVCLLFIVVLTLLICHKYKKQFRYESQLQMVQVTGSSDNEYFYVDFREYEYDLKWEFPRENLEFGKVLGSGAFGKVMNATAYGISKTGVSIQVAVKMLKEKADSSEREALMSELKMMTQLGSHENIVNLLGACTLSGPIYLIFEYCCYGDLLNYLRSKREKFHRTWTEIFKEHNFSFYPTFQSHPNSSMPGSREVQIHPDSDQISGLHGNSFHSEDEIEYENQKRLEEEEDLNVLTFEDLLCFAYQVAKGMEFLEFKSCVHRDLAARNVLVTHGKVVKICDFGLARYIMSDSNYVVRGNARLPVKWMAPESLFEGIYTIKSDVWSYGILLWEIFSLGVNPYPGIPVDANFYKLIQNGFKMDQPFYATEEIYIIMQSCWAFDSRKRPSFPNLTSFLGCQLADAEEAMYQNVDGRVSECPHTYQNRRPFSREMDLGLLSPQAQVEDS
The note with it: at 1 µM.

Test [6] addresses Vascular endothelial growth factor receptor 3 (Homo sapiens) (UniProt P35916). Conditions: at 0.1 µM.
Test [7] shares this target. The note with it: at 1 µM.
The target of test [8] is Macrophage colony-stimulating factor 1 receptor (Homo sapiens) (UniProt P07333). The note with it: at 0.1 µM.
The target is the same in test [9]. The note with it: at 1 µM.
Test [10] addresses Tyrosine-protein kinase Fyn (Homo sapiens) (UniProt P06241). Conditions: at 0.1 µM.
Test [11] has the same target. The note with it: at 1 µM.
The target in test [12] is Tyrosine-protein kinase HCK (Homo sapiens) (UniProt P08631). The note with it: at 0.1 µM.
The target is the same in test [13]. Conditions: at 1 µM.
In test [14] the target is Insulin-like growth factor 1 receptor (Homo sapiens) (UniProt P08069). The note with it: at 0.1 µM.
For test [15] the target is unchanged. The note with it: at 1 µM.
Test [16] deals with Insulin receptor (Homo sapiens) (UniProt P06213). The note with it: at 0.1 µM.
Test [17] shares this target. The note with it: at 1 µM.
For test [18], the target named is Insulin receptor-related protein (Homo sapiens) (UniProt P14616). Conditions: at 0.1 µM.
Test [19] shares this target. The note with it: at 1 µM.
Test [20] addresses T4, Tyrosine-protein kinase ITK/TSK (Homo sapiens) (UniProt Q08881).
T4 sequence (whole entry): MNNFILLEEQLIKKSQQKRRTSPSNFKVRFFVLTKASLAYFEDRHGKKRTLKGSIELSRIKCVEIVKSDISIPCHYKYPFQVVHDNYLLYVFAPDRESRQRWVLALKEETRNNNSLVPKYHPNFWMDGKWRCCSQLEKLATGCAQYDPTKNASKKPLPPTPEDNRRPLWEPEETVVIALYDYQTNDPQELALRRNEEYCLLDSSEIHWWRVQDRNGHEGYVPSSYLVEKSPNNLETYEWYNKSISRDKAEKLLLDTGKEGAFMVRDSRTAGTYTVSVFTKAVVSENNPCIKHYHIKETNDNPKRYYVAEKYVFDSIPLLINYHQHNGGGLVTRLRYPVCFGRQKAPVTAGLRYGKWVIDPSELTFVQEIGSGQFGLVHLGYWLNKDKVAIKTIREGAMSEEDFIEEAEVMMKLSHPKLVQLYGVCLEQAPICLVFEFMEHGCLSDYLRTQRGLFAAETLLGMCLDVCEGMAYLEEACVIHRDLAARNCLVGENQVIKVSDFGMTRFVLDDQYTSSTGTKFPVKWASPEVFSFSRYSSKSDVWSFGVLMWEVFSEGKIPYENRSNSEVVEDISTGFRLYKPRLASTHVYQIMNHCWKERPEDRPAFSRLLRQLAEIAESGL
Conditions: at 0.1 µM.

Structures are written as SMILES.

The values that follow come from ChEMBL document CHEMBL1961873, “Compounds: GSK PKIS; Assays: Nanosyn kinase panel” (2012).

Chain of Vascular endothelial growth factor receptor 3 (Homo sapiens) (P35916 whole entry): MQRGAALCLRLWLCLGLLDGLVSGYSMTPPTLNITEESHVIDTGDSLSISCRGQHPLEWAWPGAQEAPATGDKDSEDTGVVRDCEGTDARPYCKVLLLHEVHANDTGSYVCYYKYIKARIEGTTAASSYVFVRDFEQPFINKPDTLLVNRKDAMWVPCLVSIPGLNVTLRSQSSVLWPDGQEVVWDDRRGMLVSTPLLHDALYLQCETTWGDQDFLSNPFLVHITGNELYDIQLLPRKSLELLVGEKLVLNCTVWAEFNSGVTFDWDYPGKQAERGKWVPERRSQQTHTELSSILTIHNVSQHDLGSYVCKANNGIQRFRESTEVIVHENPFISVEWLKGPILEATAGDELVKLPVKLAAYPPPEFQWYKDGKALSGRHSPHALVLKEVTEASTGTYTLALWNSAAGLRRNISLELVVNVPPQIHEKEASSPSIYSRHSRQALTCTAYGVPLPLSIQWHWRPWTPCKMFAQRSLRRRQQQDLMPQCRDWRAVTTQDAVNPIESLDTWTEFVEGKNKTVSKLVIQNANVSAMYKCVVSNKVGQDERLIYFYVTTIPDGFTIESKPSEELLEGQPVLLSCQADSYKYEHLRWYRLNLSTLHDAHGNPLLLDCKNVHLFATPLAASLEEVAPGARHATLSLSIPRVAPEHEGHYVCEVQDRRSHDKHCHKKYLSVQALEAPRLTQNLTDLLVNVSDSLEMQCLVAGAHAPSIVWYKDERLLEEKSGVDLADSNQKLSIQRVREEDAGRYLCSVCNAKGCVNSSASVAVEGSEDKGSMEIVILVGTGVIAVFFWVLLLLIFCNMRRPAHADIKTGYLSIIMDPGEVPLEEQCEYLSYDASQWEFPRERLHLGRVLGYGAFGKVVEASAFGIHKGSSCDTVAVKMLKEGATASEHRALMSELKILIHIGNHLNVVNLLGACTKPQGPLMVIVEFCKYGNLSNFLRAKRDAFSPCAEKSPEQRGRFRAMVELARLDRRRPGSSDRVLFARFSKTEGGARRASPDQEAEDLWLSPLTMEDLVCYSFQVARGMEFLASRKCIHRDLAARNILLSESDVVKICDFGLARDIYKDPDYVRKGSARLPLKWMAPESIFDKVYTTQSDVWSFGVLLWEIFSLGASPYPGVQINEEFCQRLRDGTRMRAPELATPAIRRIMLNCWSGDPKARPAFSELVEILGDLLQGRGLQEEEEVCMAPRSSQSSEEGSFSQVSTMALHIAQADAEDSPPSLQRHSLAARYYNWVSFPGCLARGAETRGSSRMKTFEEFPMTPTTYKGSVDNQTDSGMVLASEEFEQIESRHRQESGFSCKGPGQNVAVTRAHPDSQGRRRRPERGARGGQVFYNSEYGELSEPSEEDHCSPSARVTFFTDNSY
Chain of Insulin receptor-related protein (Homo sapiens) (P14616 27-742 limits assumed): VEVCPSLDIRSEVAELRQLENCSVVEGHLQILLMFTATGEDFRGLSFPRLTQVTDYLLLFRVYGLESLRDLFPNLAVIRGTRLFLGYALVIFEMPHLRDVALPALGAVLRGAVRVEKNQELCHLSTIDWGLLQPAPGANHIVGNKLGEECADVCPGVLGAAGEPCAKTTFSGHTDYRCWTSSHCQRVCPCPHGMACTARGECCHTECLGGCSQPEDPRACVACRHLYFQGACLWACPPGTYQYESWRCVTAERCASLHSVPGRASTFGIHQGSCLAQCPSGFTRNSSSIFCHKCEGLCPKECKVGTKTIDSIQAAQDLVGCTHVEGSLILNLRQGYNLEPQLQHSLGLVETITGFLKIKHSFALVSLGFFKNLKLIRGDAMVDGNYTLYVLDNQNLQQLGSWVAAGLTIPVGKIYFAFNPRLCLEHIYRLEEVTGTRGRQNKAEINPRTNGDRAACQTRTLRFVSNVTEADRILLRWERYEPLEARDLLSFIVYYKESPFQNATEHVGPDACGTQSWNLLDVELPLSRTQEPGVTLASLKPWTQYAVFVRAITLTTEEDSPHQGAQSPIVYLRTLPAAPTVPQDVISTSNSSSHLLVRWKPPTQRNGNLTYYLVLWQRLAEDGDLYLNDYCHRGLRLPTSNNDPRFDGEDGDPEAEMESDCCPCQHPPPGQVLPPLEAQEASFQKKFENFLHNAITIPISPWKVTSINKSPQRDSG
Chain of Insulin receptor-related protein (Homo sapiens) (P14616 747-1297 limits assumed): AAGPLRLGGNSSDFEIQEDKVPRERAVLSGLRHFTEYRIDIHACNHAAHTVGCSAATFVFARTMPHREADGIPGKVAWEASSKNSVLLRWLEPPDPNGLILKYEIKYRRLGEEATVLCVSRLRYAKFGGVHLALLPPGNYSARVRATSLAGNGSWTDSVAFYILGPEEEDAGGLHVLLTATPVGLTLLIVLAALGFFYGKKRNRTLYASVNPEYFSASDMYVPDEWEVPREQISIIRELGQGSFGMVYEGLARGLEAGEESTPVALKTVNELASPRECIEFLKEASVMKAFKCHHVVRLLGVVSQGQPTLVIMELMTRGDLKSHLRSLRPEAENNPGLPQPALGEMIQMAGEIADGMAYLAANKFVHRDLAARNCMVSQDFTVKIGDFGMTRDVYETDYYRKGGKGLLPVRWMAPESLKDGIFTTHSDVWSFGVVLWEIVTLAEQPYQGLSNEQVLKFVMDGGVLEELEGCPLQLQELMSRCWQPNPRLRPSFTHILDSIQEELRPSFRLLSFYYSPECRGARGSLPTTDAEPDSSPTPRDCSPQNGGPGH
Chain of Insulin-like growth factor 1 receptor (Homo sapiens) (P08069 31-736 limits assumed): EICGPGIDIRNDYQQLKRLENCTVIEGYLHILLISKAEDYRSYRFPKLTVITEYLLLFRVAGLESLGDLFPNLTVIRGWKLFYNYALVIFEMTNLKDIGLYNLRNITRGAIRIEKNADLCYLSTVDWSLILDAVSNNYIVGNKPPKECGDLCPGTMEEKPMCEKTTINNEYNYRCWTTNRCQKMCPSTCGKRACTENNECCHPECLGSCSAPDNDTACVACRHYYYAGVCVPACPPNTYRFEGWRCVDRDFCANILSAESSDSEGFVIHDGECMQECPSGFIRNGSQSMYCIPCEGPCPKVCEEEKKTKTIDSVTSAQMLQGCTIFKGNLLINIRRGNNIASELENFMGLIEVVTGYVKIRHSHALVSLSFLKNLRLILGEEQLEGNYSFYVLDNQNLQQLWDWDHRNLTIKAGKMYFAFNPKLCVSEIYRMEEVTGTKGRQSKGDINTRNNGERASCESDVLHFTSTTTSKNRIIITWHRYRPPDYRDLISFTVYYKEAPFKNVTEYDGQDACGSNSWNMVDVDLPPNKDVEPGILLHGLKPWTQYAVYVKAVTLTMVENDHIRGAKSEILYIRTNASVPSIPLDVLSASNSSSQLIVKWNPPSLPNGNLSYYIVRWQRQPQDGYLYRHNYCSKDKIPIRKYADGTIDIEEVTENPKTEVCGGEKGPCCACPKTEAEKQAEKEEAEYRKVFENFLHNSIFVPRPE
Chain of Insulin-like growth factor 1 receptor (Homo sapiens) (P08069 741-1367 limits assumed): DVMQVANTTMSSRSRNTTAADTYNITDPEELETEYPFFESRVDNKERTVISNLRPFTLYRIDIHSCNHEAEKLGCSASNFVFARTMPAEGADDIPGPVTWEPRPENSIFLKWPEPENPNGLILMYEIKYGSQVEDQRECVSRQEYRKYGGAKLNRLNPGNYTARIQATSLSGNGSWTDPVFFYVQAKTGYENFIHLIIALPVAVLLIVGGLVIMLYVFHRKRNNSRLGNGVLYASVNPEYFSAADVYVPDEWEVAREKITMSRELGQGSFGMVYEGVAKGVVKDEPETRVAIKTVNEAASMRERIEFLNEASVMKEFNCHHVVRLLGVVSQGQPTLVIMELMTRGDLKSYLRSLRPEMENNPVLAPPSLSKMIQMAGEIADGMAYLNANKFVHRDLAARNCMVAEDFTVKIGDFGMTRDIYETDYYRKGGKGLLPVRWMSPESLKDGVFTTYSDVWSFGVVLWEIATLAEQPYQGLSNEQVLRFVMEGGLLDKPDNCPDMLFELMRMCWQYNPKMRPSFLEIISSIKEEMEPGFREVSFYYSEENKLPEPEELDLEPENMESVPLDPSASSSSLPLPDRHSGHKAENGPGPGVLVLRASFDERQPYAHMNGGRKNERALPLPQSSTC
Chain of Tyrosine-protein kinase HCK (Homo sapiens) (P08631 2-526 limits assumed): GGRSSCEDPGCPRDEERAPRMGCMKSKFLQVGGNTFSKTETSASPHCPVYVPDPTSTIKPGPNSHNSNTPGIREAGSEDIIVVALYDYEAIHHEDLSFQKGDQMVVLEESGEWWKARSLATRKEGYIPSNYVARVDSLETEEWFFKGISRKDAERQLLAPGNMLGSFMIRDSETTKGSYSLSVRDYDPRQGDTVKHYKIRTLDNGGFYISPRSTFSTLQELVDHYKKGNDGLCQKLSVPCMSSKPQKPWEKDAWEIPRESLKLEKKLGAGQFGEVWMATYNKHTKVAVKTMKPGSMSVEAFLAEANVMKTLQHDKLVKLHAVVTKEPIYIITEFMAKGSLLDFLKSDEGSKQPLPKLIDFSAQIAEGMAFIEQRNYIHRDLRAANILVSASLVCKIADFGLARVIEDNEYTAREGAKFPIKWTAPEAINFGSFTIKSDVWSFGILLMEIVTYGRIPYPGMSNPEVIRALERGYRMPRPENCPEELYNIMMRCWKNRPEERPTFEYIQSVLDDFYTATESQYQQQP
Chain of Tyrosine-protein kinase Fyn (Homo sapiens) (P06241 2-537 limits assumed): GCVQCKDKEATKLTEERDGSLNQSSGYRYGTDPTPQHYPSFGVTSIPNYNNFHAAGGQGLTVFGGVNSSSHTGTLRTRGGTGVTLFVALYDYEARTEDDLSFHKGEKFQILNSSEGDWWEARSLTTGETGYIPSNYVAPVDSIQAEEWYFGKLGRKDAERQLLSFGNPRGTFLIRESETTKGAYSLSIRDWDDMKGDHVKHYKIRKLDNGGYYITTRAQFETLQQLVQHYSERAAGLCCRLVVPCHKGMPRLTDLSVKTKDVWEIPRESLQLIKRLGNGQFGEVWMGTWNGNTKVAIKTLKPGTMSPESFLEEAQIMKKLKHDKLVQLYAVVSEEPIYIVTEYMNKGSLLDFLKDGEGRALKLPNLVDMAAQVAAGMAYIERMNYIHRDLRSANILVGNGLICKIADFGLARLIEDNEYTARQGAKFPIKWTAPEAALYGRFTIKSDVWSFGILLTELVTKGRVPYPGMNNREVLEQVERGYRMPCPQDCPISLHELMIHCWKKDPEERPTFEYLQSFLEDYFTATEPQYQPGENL

For the molecule `CS(=O)(=O)Nc1ccc(-c2ccc3c(NC(=O)C4CC4)n[nH]c3c2)cc1`, the inhibition in test [1] was -0.22%; in [2], 4.12%; in [3], 4.87%; in [4], 7.49%; in test [5], 3.86%; in [6] it was -0.12%. Further, the inhibition in [7] is 2.39%; in test [8], 1.7%; in test [9], 3.16%; in [10] it was 0.67%; in [11], 2.5%; in test [12], 5.35%. For the same molecule, the inhibition in test [13] is 8.62%; in [14], 7.15%; in test [15] it was 5.41%; in test [16], 4.13%; in test [17], 5.66%; in test [18], 3.14%. The inhibition in test [19] stood at 2.41%; in test [20] it was 1.56%.

With `Fc1ccc(Nc2nccc(-c3c(-c4ccc(C(F)(F)F)cc4)nn4ncccc34)n2)cc1F`, the inhibition was 1.67% in test [1]; 2.18% in [2]; 2.92% in [3]; 7.64% in [4]; -2.39% in test [5]; 0.19% in test [6]. For the same molecule, the inhibition in test [7] was -1.91%; in [8] it was 2.64%; in test [9], 6.66%; in test [10] it was 0.1%; in [11], 2.19%; in [12] it was 4.54%. Moreover, the inhibition was 7.92% in [13]; 1.9% in test [14]; 4.26% in [15]; 4.61% in [16]; 3.27% in [17]; 3.45% in test [18]. Further, the inhibition is 2.2% in test [19] and 1.45% in test [20].

Consider `NS(=O)(=O)c1cccc(N/C=C2\C(=O)Nc3ccccc32)c1`, for which the inhibition in [1] came to 4.34%; in test [2] it was 3.78%; in test [3] it was 4.79%; in [4] it was 9.01%; in test [5], 25.9%; in [6], 1.98%. The inhibition in [7] was determined as 14.8%; in test [8], 5.41%; in test [9], 25.1%; in [10] it was 2.53%; in [11] it was 4.25%; in test [12] it was 6.87%. In addition, the inhibition in test [13] came out at 17.6%; in test [14], 2.44%; in test [15], 5.81%; in test [16], 5.3%; in test [17], 11.9%; in test [18] it was 2.22%. The inhibition was 2.55% in test [19] and 1.13% in test [20].

As for `CN(c1ccc(NC(=O)NCCN2CCOCC2)cc1)c1ccnc(Nc2ccc(CS(C)(=O)=O)cc2)n1`, the inhibition in [1] is 4.91%; in [2] it was 0.46%; in test [3], 1.42%; in test [4], 6.2%; in [5], 19.9%; in test [6], 4.1%. Also, the inhibition came out at 20.6% in [7]; 79.7% in [8]; 97% in [9]; 0.52% in [10]; 1.63% in [11]; 1.67% in test [12]. Also, the inhibition in test [13] stood at 13.6%; in [14], 3.76%; in test [15], 4.94%; in test [16], 0.64%; in test [17], 4%; in [18], 2.7%. The inhibition came to 2.84% in test [19] and 1.76% in test [20].

`CC1=C(C(=O)Nc2ccc3[nH]ncc3c2)C(c2ccc(F)cc2)N=C(c2ccc(C(F)(F)F)nc2)N1` (stereo not given): the inhibition in test [1] was -1.51%; in [2], 1.85%; in test [3], 1.78%; in [4] it was 3.99%; in [5] it was 1.9%; in test [6], 1.85%. The inhibition was determined as 0.82% in test [7]; 3.03% in [8]; 2.25% in test [9]; 4.17% in test [10]; 3.27% in test [11]; 4.24% in [12]. Also, the inhibition in [13] is 12.2%; in test [14], 3.5%; in test [15], 3.35%; in test [16], 3.82%; in [17] it was 1.7%; in [18], 1.92%. In addition, the figures for the inhibition in [19] and in [20] were 1.25% and 1.64%, respectively.
